The supplement of paper PMC3545927
This is one part of the list. No count for the full screen is at hand.

Target: furin, P09958
Experiment: furin cleavage Z-score vs untreated control; higher = more cleavage, active = 3.5 or more, inactive = 1 or less, 8 variable residues between constant flanks
In short: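 The cleavage Z-score was derived for purified furin acting on 8-mer peptides held on magnetic beads and fused to a cDNA oligonucleotide. Digests lasted 7.5, 15 or 30 min at 1:10 enzyme:substrate in 50 mM HEPES pH 7.5 with CaCl2 and NaCl. Sequencing counts of released DNA, log-transformed against furin-free reactions, were lowess-adjusted and scaled by median absolute deviation.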

furin, P09958, sequence (P09958 whole entry): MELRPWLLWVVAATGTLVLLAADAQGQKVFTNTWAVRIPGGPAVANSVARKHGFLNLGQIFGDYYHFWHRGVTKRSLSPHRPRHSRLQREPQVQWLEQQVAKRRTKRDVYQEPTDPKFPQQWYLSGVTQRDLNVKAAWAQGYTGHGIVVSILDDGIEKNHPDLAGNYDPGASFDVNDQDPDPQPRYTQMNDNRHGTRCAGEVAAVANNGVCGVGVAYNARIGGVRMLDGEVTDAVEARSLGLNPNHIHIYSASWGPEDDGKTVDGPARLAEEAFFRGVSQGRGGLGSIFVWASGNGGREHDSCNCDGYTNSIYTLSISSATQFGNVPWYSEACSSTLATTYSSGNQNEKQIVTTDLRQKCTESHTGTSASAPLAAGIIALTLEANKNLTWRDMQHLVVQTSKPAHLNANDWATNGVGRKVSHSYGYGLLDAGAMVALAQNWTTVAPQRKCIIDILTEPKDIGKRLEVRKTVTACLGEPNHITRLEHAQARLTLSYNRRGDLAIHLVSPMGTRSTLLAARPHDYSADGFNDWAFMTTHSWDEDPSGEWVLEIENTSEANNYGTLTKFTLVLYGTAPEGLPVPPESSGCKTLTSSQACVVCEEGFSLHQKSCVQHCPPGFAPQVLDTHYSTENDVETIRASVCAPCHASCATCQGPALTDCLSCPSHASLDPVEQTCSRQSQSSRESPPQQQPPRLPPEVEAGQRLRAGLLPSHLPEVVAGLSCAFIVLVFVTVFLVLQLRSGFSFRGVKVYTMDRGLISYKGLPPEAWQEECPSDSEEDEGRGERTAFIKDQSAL

Row | Sequence | furin cleavage Z-score (7.5 min) | furin cleavage Z-score (15 min) | furin cleavage Z-score (30 min)
1 | CAPPLEGEPGAGNASASA [HC1355] | 0.988 (inactive) | 0.95 (inactive) | 0.522 (inactive)
2 | CAGKSLKKRSAGNASASA [FS-1198] | 10.8 (active) | 8.86 (active) | 8.35 (active)
3 | CAGKSVKKRSAGNASASA [FS-161] | 8.72 (active) | 12 (active) | 9.51 (active)
4 | CAPEKGGRKPAGNASASA [HC1445] | 0.667 (inactive) | -1.91 (inactive) | -0.0787 (inactive)
5 | CATCRNMWSGAGNASASA [HC1186] | 1.45 | 1.34 | 0.472 (inactive)
6 | CAIVVTSTWVAGNASASA [HC2144] | 0.282 (inactive) | -0.196 (inactive) | 0.858 (inactive)
7 | CALLVRKKRKAGNASASA [FS-824] | 9.19 (active) | 10.5 (active) | 8.06 (active)
8 | CAHLVRKKRKAGNASASA [FS-1339] | 10.2 (active) | 11.5 (active) | 10.3 (active)
9 | CASGSKKKRKAGNASASA [FS-1278] | -1.57 (inactive) | 0.447 (inactive) | 0.492 (inactive)
10 | CAIFWRKKRKAGNASASA [FS-337] | 4.37 (active) | 3.52 (active) | 5.53 (active)
11 | CAATCTANHDAGNASASA [HC1267] | -0.592 (inactive) | 0.126 (inactive) | 0.634 (inactive)
12 | CAAVMGSSYGAGNASASA [HC1463] | -0.652 (inactive) | 0.469 (inactive) | -0.776 (inactive)
13 | CALVFFCFAWAGNASASA [HC545] | -0.625 (inactive) | -0.493 (inactive) | -2.31 (inactive)
14 | CAKSNRFRRQAGNASASA [FS-453] | 9.35 (active) | 7.39 (active) | 5.76 (active)
15 | CAKNEVFCVQAGNASASA [HC1441] | -0.977 (inactive) | -0.752 (inactive) | -0.637 (inactive)
16 | CAKNNRGRRQAGNASASA [FS-1018] | 8.48 (active) | 8.87 (active) | 9.25 (active)
17 | CAKYNRGRRKAGNASASA [FS-1598] | -1.68 (inactive) | 1.26 | 2.34
18 | CARNTNRRPQAGNASASA [HC167] | 0.367 (inactive) | 0.97 (inactive) | -0.345 (inactive)
19 | CAAKRRTRRQAGNASASA [FS-1443] | 9.31 (active) | 8.38 (active) | 7.06 (active)
20 | CAATVCARAQAGNASASA [HC956] | -0.452 (inactive) | 0.685 (inactive) | -0.234 (inactive)
21 | CAAKRRFRRQAGNASASA [FS-521] | 11.3 (active) | 11.5 (active) | 9.92 (active)
22 | CAERTTPCSGAGNASASA [HC1973] | -0.657 (inactive) | 0.759 (inactive) | 0.0382 (inactive)
23 | CAVVCCFMSYAGNASASA [HC106] | 0.2 (inactive) | -0.139 (inactive) | -1.5 (inactive)
24 | CAMEEWSQHLAGNASASA [HC7] | -0.124 (inactive) | 0.451 (inactive) | 0.398 (inactive)
25 | CAGKRRFRRQAGNASASA [FS-783] | 8.34 (active) | 7.16 (active) | 6.56 (active)

Row | Sequence | furin cleavage Z-score (7.5 min) | furin cleavage Z-score (15 min) | furin cleavage Z-score (30 min)
26 | CAGMLRQRRPAGNASASA [FS-1001] | -1.01 (inactive) | -1.53 (inactive) | -1.03 (inactive)
27 | CAKARRFVEQAGNASASA [FS-2121] | -0.772 (inactive) | 0.447 (inactive) | -0.0659 (inactive)
28 | CAGRHCVRRSAGNASASA [FS-163] | 3.46 | 4.86 (active) | 4.64 (active)
29 | CAGHGRQERSAGNASASA [FS-530] | 1.31 | 3.84 (active) | 3.39
30 | CAFAERSGRGAGNASASA [FS-1322] | -0.454 (inactive) | 0.465 (inactive) | 0.178 (inactive)
31 | CAFAERQRRSAGNASASA [FS-1588] | 11.1 (active) | 11 (active) | 10.4 (active)
32 | CAGTTRQRRSAGNASASA [FS-1458] | 9.35 (active) | 9.67 (active) | 7.94 (active)
33 | CAGSSGGPLLAGNASASA [HC742] | -1.42 (inactive) | -0.944 (inactive) | -0.396 (inactive)
34 | CAEVPCHRPQAGNASASA [HC2422] | 1.53 | 0.977 (inactive) | -0.457 (inactive)
35 | CAHVCCSMSYAGNASASA [HC1995] | -0.946 (inactive) | -0.551 (inactive) | -0.241 (inactive)
36 | CASTPCSAHGAGNASASA [HC2576] | -0.871 (inactive) | 0.825 (inactive) | -0.885 (inactive)
37 | CAIKLGALTGAGNASASA [HC630] | -0.745 (inactive) | -0.643 (inactive) | -1.94 (inactive)
38 | CAGMMLAEQFAGNASASA [HC1021] | 0.171 (inactive) | 0.335 (inactive) | -0.461 (inactive)
39 | CASKRDHRRSAGNASASA [FS-1411] | 1.79 | -0.35 (inactive) | 0.449 (inactive)
40 | CASCARHRRSAGNASASA [FS-90] | 4.64 (active) | 3.79 (active) | 4.71 (active)
41 | CARHRRLRGPAGNASASA [FS-1825] | -1.67 (inactive) | -0.893 (inactive) | -1.28 (inactive)
42 | CARHRRQRRSAGNASASA [FS-707] | 10.1 (active) | 10.5 (active) | 8.1 (active)
43 | CAMEECSQKLAGNASASA [HC1754] | 1.17 | 0.659 (inactive) | 1.26
44 | CARMRRDGWPAGNASASA [FS-2723] | 2.95 | 4.8 (active) | 5.65 (active)
45 | CARMRRPPGGAGNASASA [FS-2496] | -0.899 (inactive) | -0.697 (inactive) | -0.784 (inactive)
46 | CATTMRSPVFAGNASASA [HC762] | -1.56 (inactive) | -0.725 (inactive) | -0.54 (inactive)
47 | CARDGRDGTPAGNASASA [FS-2000] | 0.0974 (inactive) | -0.249 (inactive) | 0.34 (inactive)
48 | CARMRRRPGPAGNASASA [FS-2725] | 0.305 (inactive) | 1.58 | 1.1
49 | CARMRRALVFAGNASASA [FS-3001] | 4.84 (active) | 4.35 (active) | 6.45 (active)
